Test [1] can be described thus: NCI Yeast Anticancer Drug Screen. Data for the rad50 strain (AID 155).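 Note: 0% = growth of vehicle-only cultures of the same strain.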 The following applies: S. cerevisiae rad50 strain growth inhibition, active compounds read high. Summed up:
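DNA repair mutant yeast, compound exposure, growth read-out; inhibition is taken relative to vehicle.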

Test [2] is described as follows: NCI Yeast Anticancer Drug Screen. Data for the mec2-1 strain (AID 157). The conditions noted are these: S. cerevisiae mec2-1 strain, active compounds read high. Summed up:
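Readout is yeast growth inhibition, normalised to vehicle-treated controls, in the mec2-1 strain exposed to compound.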

Test [3] in a line: NCI Yeast Anticancer Drug Screen. Data for the sgs1 mgt1 strain (AID 161).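 Note: 0% = growth of cultures given vehicle only.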 The conditions noted are these: S. cerevisiae sgs1 mgt1 strain, active compounds read high. Put shortly: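 Growth of a repair-deficient yeast mutant was monitored after compound treatment and expressed as inhibition relative to vehicle-treated cultures.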
The nature of test [4]: NCI Yeast Anticancer Drug Screen. Data for the cln2 rad14 strain (AID 165).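 Note: 0% = growth equal to vehicle treated cultures.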 The conditions noted are these: S. cerevisiae cln2 rad14 strain, active compounds read high. Summed up:
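Relative to vehicle controls, growth inhibition of compound-treated cln2 rad14 yeast was recorded.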

A short description of test [5]: NCI Yeast Anticancer Drug Screen. Data for the bub3 strain (AID 167). The following applies: S. cerevisiae bub3 mutant strain, active compounds read high. Put shortly:
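In this screen, a yeast mutant lacking normal mitotic checkpoint function is challenged with compound. Relative growth versus vehicle gives the inhibition value.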

Test [6] can be described thus: NCI Yeast Anticancer Drug Screen. Data for the mlh1 rad18 strain (AID 175). The following applies: S. cerevisiae mlh1 rad18 strain growth inhibition, active compounds read high. Put shortly: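 Test agents were incubated with a yeast strain of defined genotype (DNA damage repair defect). Inhibition of growth was derived by comparison with vehicle-exposed cultures.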
The mark [7] stands for this setting: at 5.0 µM (retest, dose inferred, filed as 0.5).
Where [8] appears, read: at 50.0 µM (retest, dose inferred, filed as 5.0).

Compounds without any hit were thinned out: in the full panel of roughly 79,000, 15% have a hit. Values without a mark were called inactive. Activity calls are given as the source filed them. Cut-off read from the data, not from the text of the source: active = growth inhibition above about 70%; inactive = the rest.

As to `N#Cc1cc([N+](=O)[O-])c(Cl)c([N+](=O)[O-])c1`, the growth inhibition in test [1] (setting [7]) is 52%; in test [1] (setting [8]), 99% (active); in test [1] (at 50.0 µM), 91.5% (active); in test [2] (setting [7]), 46%; in test [2] (setting [8]) it was 99% (active); in test [2] (at 50.0 µM), 93% (active). Further, the growth inhibition in test [3] (setting [7]) was 100% (active); in test [3] (setting [8]), 100% (active); in test [3] (at 50.0 µM), 93.8% (active); in test [4] (setting [7]), 67%; in test [4] (setting [8]), 101% (active); in test [4] (at 50.0 µM) it was 93.3% (active). Moreover, the growth inhibition was 101% (active) in test [5] (setting [7]); 100% (active) in test [5] (setting [8]); 92.7% (active) in test [5] (at 50.0 µM); 37% in test [6] (setting [7]); 100% (active) in test [6] (setting [8]); 92.2% (active) in test [6] (at 50.0 µM).

Consider `Cc1cccc(C)c1N=C(N)N[N+](=O)[O-]`, for which the growth inhibition in test [1] (setting [7]) was 45%; in test [1] (setting [8]), 96% (active); in test [1] (at 50.0 µM), 89.5% (active); in test [2] (setting [7]) it was 53%; in test [2] (setting [8]) it was 97% (active); in test [2] (at 50.0 µM), 90.3% (active). The growth inhibition in test [3] (setting [7]) is 90% (active); in test [3] (setting [8]) it was 98% (active); in test [4] (setting [7]), 57%; in test [4] (setting [8]), 98% (active); in test [5] (setting [7]), 27%; in test [5] (setting [8]), 97% (active).

On to `CC(C)c1cc([N+](=O)[O-])cc([N+](=O)[O-])c1O`, for which the growth inhibition is 9% in test [1] (setting [7]); 88% (active) in test [1] (setting [8]); 82.4% (active) in test [1] (at 50.0 µM); -20% in test [2] (setting [7]); 90% (active) in test [2] (setting [8]); 62.1% in test [2] (at 50.0 µM). Also, the growth inhibition is 1% in test [3] (setting [7]); 87% (active) in test [3] (setting [8]); 86.1% (active) in test [3] (at 50.0 µM); 8% in test [4] (setting [7]); 82% (active) in test [4] (setting [8]); 58% in test [4] (at 50.0 µM). In addition, the growth inhibition in test [6] (setting [7]) is 6%; in test [6] (setting [8]) it was 90% (active); in test [6] (at 50.0 µM), 80.7% (active).

For the molecule `O=C(CC(=O)c1ccccc1)c1ccccc1.O=C(CC(=O)c1ccccc1)c1ccccc1.O=C(CC(=O)c1ccccc1)c1ccccc1.[Al]`, the growth inhibition in test [1] (setting [7]) was 2%; in test [1] (setting [8]) it was -3%; in test [1] (at 50.0 µM) it was 19.7%; in test [2] (setting [7]), 5%; in test [2] (setting [8]), 4%; in test [2] (at 50.0 µM), 86.4% (active). Moreover, the growth inhibition in test [3] (setting [7]) was 5%; in test [3] (setting [8]), 2%; in test [3] (at 50.0 µM), 43.6%; in test [5] (setting [7]), 4%; in test [5] (setting [8]) it was 3%; in test [5] (at 50.0 µM), 6.55%. For the same molecule, the values for the growth inhibition in test [6] (setting [7]), in test [6] (setting [8]) and in test [6] (at 50.0 µM) were 0%, 0% and 20.4%, respectively.

For `Nc1nc(N)c(-c2ccc(Cl)c(Cl)c2)c(COc2cccc(CNS(=O)(=O)c3ccc(S(=O)(=O)F)cc3)c2)n1`, the growth inhibition in test [1] (setting [7]) is 3%; in test [1] (setting [8]) it was 57%; in test [1] (at 50.0 µM) it was 51.1%; in test [2] (setting [7]), -3%; in test [2] (setting [8]) it was 86% (active); in test [2] (at 50.0 µM) it was 49.5%. For the same molecule, the growth inhibition in test [4] (setting [7]) was -4%; in test [4] (setting [8]), 40%; in test [4] (at 50.0 µM) it was 54.8%; in test [5] (setting [7]), -3%; in test [5] (setting [8]), 68%; in test [5] (at 50.0 µM), 48.8%. For the same molecule, the growth inhibition in test [6] (setting [7]) was 4%; in test [6] (setting [8]), 80% (active); in test [6] (at 50.0 µM), 47%.

In the case of `O=C1CC2CCCC(C1)N2Cc1ccccc1`, the growth inhibition in test [1] (setting [7]) was 2%; in test [1] (setting [8]), 26%; in test [1] (at 50.0 µM), 71.5% (active); in test [2] (setting [7]) it was 4%; in test [2] (setting [8]) it was 28%; in test [2] (at 50.0 µM) it was -6.1%. Further, the growth inhibition in test [3] (setting [7]) is 15%; in test [3] (setting [8]) it was 47%; in test [3] (at 50.0 µM), 62.5%; in test [5] (setting [7]), -2%; in test [5] (setting [8]) it was 25%; in test [5] (at 50.0 µM) it was 34.9%. In addition, the growth inhibition in test [6] (setting [7]) is 7%; in test [6] (setting [8]) it was 24%; in test [6] (at 50.0 µM), 51.7%.

Turning to `CC(=O)[O-].O=C([CH-]C(=O)c1ccccc1)c1ccccc1.O=C([CH-]C(=O)c1ccccc1)c1ccccc1.[Y+3]`, the growth inhibition in test [1] (setting [7]) was 35%; in test [1] (setting [8]), 35%; in test [1] (at 50.0 µM), 91.4% (active); in test [2] (setting [7]) it was 19%; in test [2] (setting [8]), 19%; in test [2] (at 50.0 µM), 93.7% (active). In addition, the growth inhibition in test [3] (setting [7]) is 42%; in test [3] (setting [8]), 42%; in test [3] (at 50.0 µM), 93.6% (active); in test [5] (setting [7]) it was 21%; in test [5] (setting [8]), 21%; in test [5] (at 50.0 µM), 92% (active). The growth inhibition in test [6] (setting [7]) is 13%; in test [6] (setting [8]), 13%; in test [6] (at 50.0 µM), 90.5% (active).

Take `CC(=O)[C-](Cl)C(C)=O.CC(=O)[C-](Cl)C(C)=O.CC(=O)[C-](Cl)C(C)=O.[Ru+3]`: the growth inhibition in test [1] (setting [7]) is 16%; in test [1] (setting [8]) it was 98% (active); in test [1] (at 50.0 µM) it was 34.6%; in test [2] (setting [7]) it was 15%; in test [2] (setting [8]), 99% (active); in test [2] (at 50.0 µM), 84.8% (active). Also, the growth inhibition in test [4] (setting [7]) was 8%; in test [4] (setting [8]), 99% (active); in test [4] (at 50.0 µM), -1.7%; in test [5] (setting [7]), -1%; in test [5] (setting [8]), 99% (active); in test [5] (at 50.0 µM), -17.4%. The figures for the growth inhibition in test [6] (setting [7]), in test [6] (setting [8]) and in test [6] (at 50.0 µM) were 6%, 99% (active) and 76.8% (active), respectively.

As for `CC(CCC/C=C/CCCN(C)C(=N)N)CC(C)C1OC(=O)C(C)C(O)/C=C/C(C)C(O)C(C)C(O)C(C)C(O)CCCC(O)CC2(O)OC(CC(OC(=O)CC(=O)O)CC(O)CC(O)C(C)C(O)/C=C/C=C/C1C)CC(O)C2O` (stereo not given), the growth inhibition in test [1] (setting [7]) is -79%; in test [1] (setting [8]), 99% (active); in test [1] (at 50.0 µM) it was 92.9% (active); in test [2] (setting [7]), 7%; in test [2] (setting [8]), 99% (active); in test [2] (at 50.0 µM) it was 94.1% (active). In addition, the growth inhibition in test [3] (setting [7]) was 6%; in test [3] (setting [8]), 99% (active); in test [3] (at 50.0 µM) it was 93.6% (active); in test [5] (setting [7]), 9%; in test [5] (setting [8]), 99% (active); in test [5] (at 50.0 µM), 93.1% (active). Besides, the values for the growth inhibition in test [6] (setting [7]), in test [6] (setting [8]) and in test [6] (at 50.0 µM) were 13%, 99% (active) and 92.8% (active), respectively.

For `CC(C=O)[Se]c1ccccc1` (stereo not given), the growth inhibition was -2% in test [1] (setting [7]); 57% in test [1] (setting [8]); 91.9% (active) in test [1] (at 50.0 µM); 8% in test [2] (setting [7]); 53% in test [2] (setting [8]); 77.7% (active) in test [2] (at 50.0 µM). Besides, the growth inhibition in test [3] (setting [7]) was -3%; in test [3] (setting [8]), 72% (active); in test [3] (at 50.0 µM), 86.2% (active); in test [5] (setting [7]) it was 11%; in test [5] (setting [8]), 67%; in test [5] (at 50.0 µM) it was 86.8% (active). The growth inhibition was 12% in test [6] (setting [7]), 73% (active) in test [6] (setting [8]) and 91.5% (active) in test [6] (at 50.0 µM).

Values taken from PubChem BioAssay (NCI).
